{"source": "PubChem BioAssay AID504339", "about": "(National Center for Advancing Translational Sciences (NCATS), 2011)", "note": "Where “and” joins values, the source holds several entries; their conditions need not be identical. Equal entries are not always repeated. The campaign covered roughly 390,000 compounds. About 17,000 (4.4%) were called active. Another 8% or so got no clear call; they are omitted. Calls come from the whole dose curve; as a rule, active = well fitted inhibition curve with a large enough effect; inconclusive = small, poorly fitted or top-dose-only effect; inactive = no such curve, though single readings can be large or run the other way. The entries come from a sample that favours actives as a whole. Entries that show only a call come without a potency. A structure can be active in one record and inactive in another. Potency is the fitted concentration of half-maximal effect."}
{"target": "Lysine-specific demethylase 4A (Homo sapiens) (UniProt O75164)", "sequence (O75164 whole entry, looked up, the tested form may be a part)": "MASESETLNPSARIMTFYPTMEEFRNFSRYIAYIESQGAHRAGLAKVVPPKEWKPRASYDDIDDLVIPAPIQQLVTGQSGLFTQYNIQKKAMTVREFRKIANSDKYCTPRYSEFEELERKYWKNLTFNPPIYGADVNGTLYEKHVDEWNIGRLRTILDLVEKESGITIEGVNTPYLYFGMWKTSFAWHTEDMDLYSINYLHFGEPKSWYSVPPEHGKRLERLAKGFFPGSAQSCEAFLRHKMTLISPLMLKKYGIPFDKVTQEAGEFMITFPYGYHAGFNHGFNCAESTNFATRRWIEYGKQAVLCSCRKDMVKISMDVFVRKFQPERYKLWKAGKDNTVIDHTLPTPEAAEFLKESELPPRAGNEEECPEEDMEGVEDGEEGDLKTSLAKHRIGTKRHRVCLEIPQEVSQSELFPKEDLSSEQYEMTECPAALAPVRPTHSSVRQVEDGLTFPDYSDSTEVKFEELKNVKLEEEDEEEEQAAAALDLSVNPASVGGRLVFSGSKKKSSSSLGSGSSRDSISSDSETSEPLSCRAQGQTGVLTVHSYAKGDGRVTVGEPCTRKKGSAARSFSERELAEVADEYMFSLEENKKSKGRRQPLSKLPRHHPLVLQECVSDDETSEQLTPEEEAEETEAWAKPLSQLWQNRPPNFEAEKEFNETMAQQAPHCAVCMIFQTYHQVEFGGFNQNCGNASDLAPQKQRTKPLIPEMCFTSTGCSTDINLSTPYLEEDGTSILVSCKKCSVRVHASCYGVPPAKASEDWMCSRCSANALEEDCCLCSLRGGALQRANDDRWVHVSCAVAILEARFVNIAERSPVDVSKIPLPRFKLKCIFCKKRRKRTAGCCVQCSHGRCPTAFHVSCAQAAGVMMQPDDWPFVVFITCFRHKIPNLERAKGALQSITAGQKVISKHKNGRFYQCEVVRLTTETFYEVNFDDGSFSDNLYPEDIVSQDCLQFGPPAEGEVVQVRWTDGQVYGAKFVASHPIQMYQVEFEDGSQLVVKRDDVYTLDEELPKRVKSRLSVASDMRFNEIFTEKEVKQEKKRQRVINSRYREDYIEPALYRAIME", "assay": "qHTS Assay for Inhibitors of JMJD2A-Tudor Domain; note: nearly all actives have a fitted effect of over 50% in size", "details": "AlphaScreen JMJD2A-Tudor / H3K4me3 peptide binding; series mostly up to 114 µM"}
{"smiles": "O=C(c1ccc(Cl)cc1)n1nc(-c2cccnc2)nc1NCc1ccc(F)cc1", "Potency": "inactive"}
{"smiles": "CCn1c(-c2ccncc2)n[nH]c1=S", "Potency": "10 µM (active)"}
{"smiles": "Cc1ccc(C)c(N2CCN(C(=O)CCc3c(C)nc4c(c3C)c(=O)n(C)c(=O)n4C)CC2)c1", "Potency": "inactive"}
{"smiles": "CCOC(=O)c1c(NC(=O)c2ccc(S(=O)(=O)N3CCCC(C)C3)cc2)sc2c1CCN(C(C)C)C2", "note": "(stereo not given)", "Potency": "inactive"}
{"smiles": "COc1cc(/C=C/C(=O)N2c3ccccc3Sc3ccc(C(F)(F)F)cc32)cc(OC)c1OC", "Potency": "inactive"}
{"smiles": "O=C(C1=C(O)C(=O)N(c2ncccn2)C1c1cccs1)c1ccco1", "note": "(stereo not given)", "Potency": "20 µM (active)"}
{"smiles": "Cc1ccc(CNCc2ccc3c(c2)OCO3)c(C)c1", "Potency": "39.8 µM (active)"}
{"smiles": "COc1ccc(/C=C/C(=O)NC(=S)N2CCCC(C(N)=O)C2)cc1", "note": "(stereo not given)", "Potency": "inactive"}
{"smiles": "COc1ccc(CC(=O)Nc2ccc(-c3nc4ccccc4s3)c(C)c2)cc1", "Potency": "inactive"}
{"smiles": "COc1ccc(C2Nc3ccccc3C(=O)N2c2ccc(F)cc2)cc1Cn1nnc2ccccc21", "note": "(stereo not given)", "Potency": "inactive"}
{"smiles": "COc1cc(C2C(C(=O)c3ccc(C)o3)=C(O)C(=O)N2CCc2ccccc2)ccc1O", "note": "(stereo not given)", "Potency": "17.8 µM (active)"}
{"smiles": "CC(=O)c1c(C)n(S(=O)(=O)c2ccc(Cl)cc2)c2ccc(NS(=O)(=O)c3ccc(Cl)cc3)cc12", "Potency": "inactive"}
{"smiles": "CC(C)CC(=O)N1CCN(Cc2ccccc2Br)CC1", "Potency": "17.8 µM (active)"}
{"smiles": "COc1cccc(NC(=O)N(Cc2cn(C)c3ccccc23)C2CCCCCC2)c1", "Potency": "inactive"}
{"smiles": "COc1cccc(CNCc2c(C(=O)O)n(Cc3ccc(C)cc3)c3cc(C)ccc23)c1OC", "Potency": "inactive"}
{"smiles": "COc1ccc(CCN2C(=O)N(c3cccc(OC)c3)C(=O)C2CC(=O)Nc2ccccc2)cc1", "note": "(stereo not given)", "Potency": "inactive"}
{"smiles": "COc1ccccc1/C=N/N1CCN(Cc2ccccc2Cl)CC1", "Potency": "44.7 µM (active)"}
{"smiles": "CCCNC(=O)C1CCN(c2nc3ccc(C)cc3[nH]2)CC1", "Potency": "inactive"}
{"smiles": "CCOc1cc(C2C(C(=O)OC(C)C)=C(C)NC3=C2C(=O)CCC3)cc([N+](=O)[O-])c1O", "note": "(stereo not given)", "Potency": "inactive"}
{"smiles": "CCOc1cccc(NC(=O)CSc2ncc(-c3ccc(Cl)cc3)[nH]2)c1", "Potency": "inactive"}
{"smiles": "CCOC(=O)c1oc2ccc(S(=O)(=O)n3nc(-c4ccccc4OC)cc3N)cc2c1C", "Potency": "inactive"}
{"smiles": "COC(=O)c1ccc(-c2nc3cc(NC(C)=O)ccc3o2)cc1", "Potency": "inactive"}
{"smiles": "O=C1/C(=C/c2ccc(F)cc2)SC(=S)N1NS(=O)(=O)c1ccccc1", "Potency": "inactive"}
{"smiles": "CSc1nnc(SCc2nc3sc(C(=O)O)c(C)c3c(=O)[nH]2)s1", "Potency": "12.6 µM (active)"}
{"smiles": "OCCNc1nc2ccccc2n1-c1ncnc2sc3c(c12)CCC3", "Potency": "inactive"}
{"smiles": "Cc1ccc(CN(C(=O)c2ccccc2[N+](=O)[O-])c2ccccn2)cc1", "Potency": "inactive"}
{"smiles": "Cc1ccc(-n2cnc3cc(C(=O)NCCC4=CCCCC4)ccc32)cc1Cl", "Potency": "inactive"}
{"smiles": "O=C(CC1C(=O)N(c2ccccc2)C(=O)N1CCc1cccs1)Nc1ccc(F)cc1", "note": "(stereo not given)", "Potency": "inactive"}
{"smiles": "CO/N=C(\\C(=O)N[C@@H]1C(=O)N2C(C(=O)O)=C(COC(C)=O)CS[C@H]12)c1csc(N)n1", "note": "(stereo in doubt)", "Potency": "inactive and 79.4 µM (active) and 56.2 µM (active)"}
{"smiles": "OCCNCCOc1ccc(Cl)c(Cl)c1", "Potency": "inactive"}
{"smiles": "CCN1C(=O)c2ccccc2Sc2ccc(NC(=O)Cc3ccc(OC)cc3)cc21", "Potency": "inactive"}
{"smiles": "Cc1cccc(N(C)C(=O)CS(=O)(=O)c2cccc3nsnc23)c1", "Potency": "inactive"}
{"smiles": "COC(=O)c1ccccc1NC(=O)C(Cc1ccccc1)N1Cc2ccccc2C1=O", "note": "(stereo not given)", "Potency": "inactive"}
{"smiles": "CC(C)(C)c1ccc(CN2C(=O)c3ccccc3S2(=O)=O)cc1", "Potency": "inactive"}
{"smiles": "CCOC(=O)c1c(C)[nH]c(C)c1S(=O)(=O)NCC(=O)NCc1cccc(C)c1", "Potency": "inactive"}
{"smiles": "Cc1ccc(C)c(N2CCN(C(c3ccccc3)c3nnc(-c4ccccc4)o3)CC2)c1", "note": "(stereo not given)", "Potency": "inactive"}
{"smiles": "COc1ccc(Nc2ccc3ccccc3c2)cc1", "Potency": "56.2 µM (active)"}
{"smiles": "Cc1ccccc1C(=O)Nc1ccccc1NC(=O)c1ccccc1C", "Potency": "inactive"}
{"smiles": "CC(=O)N1CCCc2ccc(NS(=O)(=O)c3ccc(F)cc3F)cc21", "Potency": "inactive"}
{"smiles": "Cc1cccc(N2CCN(C3=C(c4ccccc4)C(=O)c4ccccc43)CC2)c1C", "Potency": "5.62 µM (active)"}
{"smiles": "N#Cc1ccccc1-n1c(N)c(C(=O)N2CCCC2)sc1=S", "Potency": "56.2 µM (active)"}
{"smiles": "Cc1ccsc1CN(C(=O)c1oc2ccc(Br)cc2c1C)C1CCS(=O)(=O)C1", "note": "(stereo not given)", "Potency": "inactive"}
{"smiles": "COc1ccc(Cn2ccc3nc(C)c(C(=O)Nc4ccc(C)c(F)c4)cc3c2=O)cc1", "Potency": "inactive"}
{"smiles": "COc1ccc(OCc2n[nH]c(=S)n2N)cc1", "Potency": "3.98 µM (active)"}
{"smiles": "CCN(c1ccc(NC(=O)COC(=O)CCc2nc3ccccc3n2-c2ccccc2)cc1)C(C)C", "Potency": "11.2 µM (active)"}
{"smiles": "COc1cc(NC(=O)c2noc3c2CSc2ccccc2-3)cc(OC)c1OC", "Potency": "inactive"}
{"smiles": "CC(C)OP(=O)(OC(C)C)C(Nc1ccccc1)c1cccc([N+](=O)[O-])c1", "note": "(stereo not given)", "Potency": "inactive"}
{"smiles": "CC(OC(=O)c1ccc2ccccc2n1)C(=O)c1ccccc1", "note": "(stereo not given)", "activity change, negative = inhibition": "-2.94% [at 11.4 µM] (inactive)"}
{"smiles": "O=C(CC(=O)N/N=C\\c1ccc(F)cc1)NCCc1ccccc1", "Potency": "inactive"}
{"smiles": "O=c1cc(CO)oc(CN2CCC(Cc3ccccc3)CC2)c1O", "Potency": "inactive"}
{"smiles": "CCC1CCCCN1C(=O)Cn1c(=O)n(CCCCCC(=O)NCc2ccccc2)c(=O)c2sccc21", "note": "(stereo not given)", "Potency": "inactive"}
{"smiles": "CC(C)(C)C1CCc2c(sc(NC(=O)c3ccccc3F)c2C(=O)N2CCCCC2)C1", "note": "(stereo not given)", "Potency": "inactive"}
{"smiles": "COc1ccc(CC(=O)N2CC(=O)Nc3ccc(Br)cc3C2c2ccc(F)cc2)cc1OC", "note": "(stereo not given)", "Potency": "inactive"}
{"smiles": "COc1ccc(-c2cn3c(n2)sc2cc(C(=O)Nc4ccc(F)cc4)ccc23)cc1", "Potency": "inactive"}
{"smiles": "COc1ccc(NS(=O)(=O)c2ccc(Oc3c(C#N)cccc3C#N)cc2)cc1", "Potency": "inactive"}
{"smiles": "Cc1nc([N+](=O)[O-])cn1CC(=O)Nc1ccc2c(c1)OCO2", "Potency": "inactive"}
{"smiles": "C=Cc1ccc(Cn2c(C(=O)O)c(CNC3CCCC3)c3ccc(C)cc32)cc1", "Potency": "inactive"}
{"smiles": "Oc1ccc(C2Nc3cccc4cccc(c34)N2)cc1", "Potency": "44.7 µM (active)"}
{"smiles": "COc1ccccc1Cc1nc2ccccc2nc1SCC(=O)N1CCCc2ccccc21", "Potency": "inactive"}
{"smiles": "CCNS(=O)(=O)c1ccc(NC(=O)CSc2nc(-c3ccco3)cc(C(F)(F)F)n2)cc1", "Potency": "inactive"}
